Results published in PubChem BioAssay AID2330 (Broad Institute, 2010).
About 2,800 (7.6%) of roughly 37,000 compounds were called active. About 1% were inconclusive and are not listed. Cut-off read from the data, not from the text of the source: active = inhibition above about 80%; inconclusive = no clear call, values can overlap the other calls; inactive = below that. For the sample, actives were picked, then their nearest neighbours and some compounds at random.

Test: NOMO-1 AML cell viability reduction, primary screen, STK33 inhibitor project, CellTiter-Glo luminescence (AID 2330)
Conditions: NOMO-1 AML viability, 72 h, active compounds read high, concentration not given here

Compound | inhibition
C[C@@H]1CN([C@@H](C)CO)C(=O)Cc2cc(NC(=O)Nc3ccccc3)ccc2O[C@@H]1CN(C)S(=O)(=O)c1ccc(F)cc1 | 14.1% (inactive)
O=C(Nc1ccc(Cl)cc1C(=O)NCc1ccco1)c1ccco1 | 31.2% (inactive)
Cc1cc(=O)oc2cc(OCc3cccc(F)c3)ccc12 | 25.5% (inactive)
C[C@@H]1CN([C@@H](C)CO)C(=O)Cc2cc(NC(=O)Nc3ccc4c(c3)OCO4)ccc2O[C@@H]1CN(C)CC1CCCCC1 | 88.2% (active)
C[C@@H]1CN([C@@H](C)CO)C(=O)c2cccc(NC(=O)c3ccc(-c4nccs4)cc3)c2O[C@H]1CN(C)C(=O)Nc1ccccc1 | -9.67% (inactive)
Oc1c(Cl)cc(Cl)cc1C1Nc2cc(C(F)(F)F)ccc2-n2cccc21 (centres undefined) | 114% (active)
O=C(CSc1nnc(-c2cccs2)n1-c1ccccc1Cl)Nc1cccc(C(=O)O)c1 | -8.58% (inactive)
Cc1cc(Cl)c(S(=O)(=O)Nc2ccc3c(c2)OCCO3)cc1OCC(N)=O | 20.2% (inactive)
c1ccc2[nH]c(CSc3nc4ccccc4[nH]3)nc2c1 | 6.35% (inactive)
CCC(Oc1cccc(NC(=O)c2ccccc2[N+](=O)[O-])c1)C(=O)c1ccccc1 (centres undefined) | 2.87% (inactive)
C[C@H]1CN([C@@H](C)CO)C(=O)c2cc(NS(=O)(=O)c3cn(C)cn3)ccc2O[C@H]1CN(C)CC1CCCCC1 | 0.874% (inactive)
Cc1ccc(S(=O)(=O)N(C)C[C@@H]2Oc3ccc(NC(=O)Cc4ccccc4)cc3CC(=O)N([C@H](C)CO)C[C@H]2C)cc1 | 53.4% (inactive)
Cc1noc(C)c1NC(=O)Nc1ccc2c(c1)C(=O)N([C@@H](C)CO)C[C@H](C)[C@@H](CN(C)C(=O)Nc1ccccc1)O2 | -19% (inactive)
C[C@H](CO)N1C[C@H](C)[C@H](CN(C)C)Oc2c(NC(=O)C3CCOCC3)cccc2C1=O | -4.27% (inactive)
C[C@@H]1CN([C@H](C)CO)C(=O)Cc2cc(NC(=O)CCCN(C)C)ccc2O[C@@H]1CN(C)Cc1ccc(Oc2ccccc2)cc1 | 19.5% (inactive)
C[C@@H]1CN([C@@H](C)CO)C(=O)c2cc(NS(=O)(=O)c3ccccc3)ccc2O[C@@H]1CN(C)Cc1ccc(C(=O)Nc2ccccc2N)cc1 | 110% (active)
COc1ccc(NC(=O)Nc2ccc3c(c2)C(=O)N([C@@H](C)CO)C[C@@H](C)[C@H](CN(C)Cc2ccc(Cl)c(Cl)c2)O3)cc1 | 39.3% (inactive)
C[C@H](CO)N1C[C@H](C)[C@H](CN(C)C)Oc2c(NS(=O)(=O)c3ccc(Cl)cc3)cccc2C1=O | 17.7% (inactive)
C[C@@H]1CN([C@@H](C)CO)C(=O)Cc2cc(NC(=O)Nc3ccc(F)cc3)ccc2O[C@@H]1CN(C)S(=O)(=O)c1ccccc1 | 20.8% (inactive)

Compound | inhibition
CC(C)NC(=O)N(C)C[C@@H]1Oc2ccc(NC(=O)C3CCCCC3)cc2CC(=O)N([C@H](C)CO)C[C@@H]1C | 27.6% (inactive)
O=C1NC(Cc2c[nH]c3ccccc23)C(=O)N2CCCC12 (centres undefined) | 14.5% (inactive)
COc1ccc(CN(C)C[C@H]2Oc3c(NC(=O)C4CC4)cccc3C(=O)N([C@@H](C)CO)C[C@H]2C)cc1 | -16.6% (inactive)
Cc1ccc(S(=O)(=O)Nc2cccc3c2O[C@@H](CN(C)CC2CCCCC2)[C@H](C)CN([C@@H](C)CO)C3=O)cc1 | 10.5% (inactive)
C[C@@H]1CN([C@@H](C)CO)C(=O)Cc2cc(NC(=O)Nc3ccc4c(c3)OCO4)ccc2O[C@@H]1CN(C)C(=O)Nc1ccc2c(c1)OCO2 | 9.09% (inactive)
C[C@@H]1CN([C@H](C)CO)C(=O)Cc2cc(N(C)C)ccc2O[C@@H]1CN(C)Cc1ccccc1 | 124% (active)
O=C(c1ccc(Cl)cc1)n1c(=O)oc2cc(Cl)ccc21 | 132% (active)
C[C@@H]1CN([C@H](C)CO)C(=O)c2cc(NC(=O)Cc3ccccc3)ccc2O[C@H]1CN(C)S(=O)(=O)c1cn(C)cn1 | 4.97% (inactive)
Cc1ccc(S(=O)(=O)Nc2ccc3c(c2)CC(=O)N([C@@H](C)CO)C[C@H](C)[C@H](CN(C)Cc2ccc(C(=O)Nc4ccccc4N)cc2)O3)cc1 | 139% (active)
CC(C)NC(=O)Nc1ccc2c(c1)C(=O)N([C@@H](C)CO)C[C@@H](C)[C@H](CN(C)Cc1ccc(Cl)c(Cl)c1)O2 | 44.5% (inactive)
C[C@@H]1CN([C@@H](C)CO)C(=O)c2cccc(NS(=O)(=O)c3ccc(F)cc3)c2O[C@H]1CN(C)C(=O)NC1CCCCC1 | 4.03% (inactive)
C[C@@H]1CN([C@H](C)CO)C(=O)c2cc(NC(=O)Nc3ccccc3)ccc2O[C@H]1CN(C)Cc1ccc(Cl)c(Cl)c1 | -8.23% (inactive)
COC(=O)COc1cccc(NC(=O)c2cc(OC)c(OC)c(OC)c2)c1 | 124% (active)
C[C@@H]1CN([C@H](C)CO)C(=O)c2cc(NS(=O)(=O)c3cn(C)cn3)ccc2O[C@@H]1CN(C)Cc1ccc(C(=O)Nc2ccccc2N)cc1 | 20.1% (inactive)
C[C@@H]1CN([C@@H](C)CO)C(=O)c2cc(NC(=O)C3CCCCC3)ccc2O[C@@H]1CN(C)S(=O)(=O)c1ccc(F)cc1 | -1.45% (inactive)
CC(C)(C)c1ccc(Cn2c(=N)n(CC(=O)O)c3ccccc32)cc1 | 31% (inactive)
C[C@H]1CN([C@@H](C)CO)C(=O)Cc2cc(NC(=O)Nc3ccccc3)ccc2O[C@H]1CN(C)Cc1ccncc1 | 19.2% (inactive)
Cc1nnc(SCC(=O)Nc2cc(Cl)ccc2C)s1 | 22.1% (inactive)
COc1cc(OC)cc(C2C(C#N)=C(N)OC(N)=C2C#N)c1 | 38.6% (inactive)
